Activation factor data for 66 molecules are collected here from PubChem BioAssay AID813 (Sanford-Burnham Center for Chemical Genomics, 2007).

The whole screen tested about 64,000 compounds, of which fewer than 10 were called active.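 How the source made its calls: active means activation factor of at least 2 at 20 µM, relative to controls; inactive means the rest.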 These entries were drawn from the full list.

Sequence of Alkaline phosphatase, tissue-nonspecific isozyme (Homo sapiens) (P05186 whole entry, looked up): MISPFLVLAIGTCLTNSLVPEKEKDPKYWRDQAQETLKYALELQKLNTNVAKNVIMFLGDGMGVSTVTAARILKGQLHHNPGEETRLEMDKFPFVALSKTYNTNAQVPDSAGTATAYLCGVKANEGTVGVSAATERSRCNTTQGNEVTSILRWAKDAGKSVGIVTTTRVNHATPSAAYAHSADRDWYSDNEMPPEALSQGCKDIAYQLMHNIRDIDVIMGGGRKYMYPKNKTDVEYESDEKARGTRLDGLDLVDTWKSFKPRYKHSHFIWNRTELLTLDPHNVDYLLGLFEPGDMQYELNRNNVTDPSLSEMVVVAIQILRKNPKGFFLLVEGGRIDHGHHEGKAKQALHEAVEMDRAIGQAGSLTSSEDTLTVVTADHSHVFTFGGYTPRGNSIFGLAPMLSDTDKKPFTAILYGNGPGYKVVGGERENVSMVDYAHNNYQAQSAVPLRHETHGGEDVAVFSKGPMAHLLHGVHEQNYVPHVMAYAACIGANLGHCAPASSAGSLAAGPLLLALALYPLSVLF

The experiment has as its target Alkaline phosphatase, tissue-nonspecific isozyme (Homo sapiens) (UniProt P05186). Put plainly: stimulation of alkaline phosphatase TNAP activity – biochemical, luminescent, intermediate phosphate acceptor level, primary screen (AID 813). As to conditions: purified TNAP, CDP-star luminescence, 100 mM DEA, 30 min; at 20 µM; stronger effect = higher value; scale: 0 levamisole-inhibited, 1 vehicle-only enzyme.
Turning to `CN(C)/C=C1/C(=O)Nc2ccccc21`, the activation factor is 0.9 (inactive). Take `CCN1CCCC1CNC(=O)Cn1cnc2ccc(S(=O)(=O)N3CCC(C)CC3)cc2c1=O` (stereo unspecified): the activation factor was 0.9 (inactive).

In the case of `COc1ccccc1-n1c(CNC(=O)c2ccccc2)nnc1SCC(=O)Nc1nnc(C)s1`, the activation factor is 1 (inactive). For the molecule `O=C(CN1CCN(c2ccc(F)cc2)CC1)Nc1cccc(C(F)(F)F)c1`, the activation factor is 0.9 (inactive).

`O=C(O)c1ccc(COc2c(F)c(F)cc(F)c2F)o1`: the activation factor is 0.8 (inactive). For the molecule `O=C(COc1ccc2c3c(c(=O)oc2c1)CCC3)NC1CCCCC1`, the activation factor was 1 (inactive). `CCCCn1nc(C(=O)N2CCc3ccccc32)c2ccccc2c1=O`: the activation factor is 0.9 (inactive). Turning to `CCC(C)(C)n1nnnc1C(c1ccccc1OC)N1CCSCC1` (stereo unspecified), the activation factor was 0.9 (inactive). As to `CC(C)(C)c1csc(NC2=NS(=O)(=O)c3ccccc32)n1`, the activation factor was 0.9 (inactive). Consider `O=C(CCN1C(=O)COc2ccccc21)NCCCN1CCN(c2ccc(F)cc2)CC1`, for which the activation factor was 0.9 (inactive). Under `NC(=O)C1CCN(C2OC(=O)c3ccccc32)CC1` (stereo unspecified) stands 0.9 (inactive); under `COc1cc(OC)c(C(=O)NC2CC(C)(C)NC(C)(C)C2)cc1OC`, 1 (inactive); under `CSc1ccc(S(=O)(=O)NCc2ccc(Cl)cc2)cc1`, 0.8 (inactive).

For `CC(Nc1nc(N2CCCC2)nc2ccccc12)c1ccccc1` (stereo unspecified), the activation factor was 1 (inactive). For `O=C(c1ccccc1)c1ccc(OC(=O)N2CCCC2)cc1`, the activation factor was 0.9 (inactive). On to `Cc1ccc(C)c(N2CCN(C(=O)CCCCn3c(=O)[nH]c4ccccc4c3=O)CC2)c1`, for which the activation factor was 0.8 (inactive). As to `CC(=O)N1CCc2cc(S(=O)(=O)Nc3ccccc3N3CCN(C)CC3)ccc21`, the activation factor is 1 (inactive). As to `CC/C(=N\O)C(C)(C)/[N+]([O-])=C/c1ccc(Br)cc1`, the activation factor was 0.9 (inactive).

Consider `CSCC[C@H](NC(=O)NCc1cccs1)C(=O)O`, for which the activation factor is 0.9 (inactive).

In the case of `CCn1cc(C(=O)N2CCN(Cc3ccc4c(c3)OCO4)CC2)c2cc(OC)c(OC)cc2c1=O`, the activation factor is 0.9 (inactive). For `CCc1nc(C)cn1S(=O)(=O)c1cc(OC)c(C)cc1C`, the activation factor is 0.9 (inactive). On to `CCOC(=O)C1=C(CNC2CCCCC2)NC(=O)NC1c1cc(C)ccc1C` (stereo unspecified), for which the activation factor is 0.9 (inactive).

Regarding `CCn1c(SCC(=O)Nc2cc(C)c(Cl)cc2OC)nnc1-c1ccco1`, the activation factor is 1 (inactive).

In the case of `C=CCn1c(SCC(=O)NC23CC4CC(CC(C4)C2)C3)nc(O)cc1=O`, the activation factor was 0.9 (inactive). Under `CC12CN(Cc3ccccc3)CC(C)(CN(Cc3ccccc3)C1)C2=NO` stands 1.2 (inactive); under `CCOC(=O)c1cccc(NC(=O)C2CCCN(S(=O)(=O)c3cnc[nH]3)C2)c1` (stereo unspecified), 0.9 (inactive).

Turning to `O=C(CCN1C(=O)c2ccccc2C1=O)Nc1ccncc1`, the activation factor was 1 (inactive).

In the case of `CC(C)(C)n1nnc(CCc2nnn(C(C)(C)C)n2)n1`, the activation factor is 0.9 (inactive). For `CCn1cc(C(=O)N2CCN(C3CCCCC3)CC2)c2cc(OC)c(OC)cc2c1=O`, the activation factor is 0.9 (inactive). Then `Cc1ccc(-c2noc(CSc3nnc(-c4ccccc4)n3C)n2)cc1`, with 1 (inactive). With `CSc1nc(O)c(Cc2ccccc2)c(=O)[nH]1`, the activation factor is 1 (inactive). With `COCCCn1c(CCC(=O)O)ccc1-c1ccc(F)cc1`, the activation factor was 0.9 (inactive). As for `Cc1cccc(OCc2nnc(SCC(=O)N3CCN(C(=O)c4ccco4)CC3)n2C)c1C`, the activation factor was 0.9 (inactive). Under `Cc1oc(CC(C)C)c(CN2CCCC2)c1C(=O)O` stands 0.9 (inactive); under `CCn1cc(C(=O)NC2CCCCCC2)c(=O)c2cc(S(=O)(=O)N3CCCCC3)ccc21`, 0.9 (inactive); under `CCCN1Cc2cccc(C(=O)NCc3ccccc3)c2C1=O`, 0.9 (inactive). Then `CCOC(=O)N1CCN(C(=O)Cc2ccc(-n3c(=S)[nH]c4ccccc4c3=O)cc2)CC1`, with 1 (inactive); and `CC(=O)N=c1ncn(CC(COC(C)=O)OC(C)=O)c2nc[nH]c12` (stereo unspecified), with 0.9 (inactive); and `Cc1cc(C(=O)N2CCN(c3ccccn3)CC2)c(C)o1`, with 0.9 (inactive). Under `CC1(C)Cc2c(sc3nc4n(c(=N)c23)CCCCC4)CO1` stands 0.4 (inactive); under `Cc1ccnc(N2CCCC(C(=O)Nc3cc(F)ccc3C)C2)n1` (stereo unspecified), 0.9 (inactive). Regarding `Cc1ccc(S(=O)(=O)NCCN2CCOCC2)cc1C`, the activation factor was 1 (inactive). Then `CCCCNC(=O)CSc1nnc(-c2ccco2)n1C`, with 1 (inactive). Consider `Cc1cc(Nc2cccc(C)c2C)n2ncnc2n1`, for which the activation factor is 1 (inactive). In the case of `CCn1nnc(NC(=O)c2cc(Cl)c(OC)c(Cl)c2)n1`, the activation factor is 0.9 (inactive). Under `CCCn1c(SCC(N)=O)nnc1C(C)C` stands 0.9 (inactive); under `CN1CCN(CC(O)COCc2ccc3c(c2)OCO3)CC1` (stereo unspecified), 1 (inactive). Then `CCOC(=O)CSc1nc2c(c(=O)n(Cc3ccccc3Cl)c(=O)n2C)n1C`, with 0.9 (inactive); and `COc1ccc(S(=O)(=O)N2CCN(c3ncnc4c(-c5ccccc5)nsc34)CC2)cc1`, with 0.9 (inactive). Under `Cc1ccc(S(=O)(=O)NCc2csc(C)n2)c(C)c1` stands 0.9 (inactive); under `Clc1ccc(C2CC(c3cccs3)n3ncnc3N2)cc1Cl` (stereo unspecified), 1 (inactive); under `COc1ccc(C2C(C#N)=C(N)Oc3cc(N)ccc32)cc1OC` (stereo unspecified), 1 (inactive).

Regarding `CCOC(=O)n1c(SCC(=O)N(CC)CC)nc2ccccc21`, the activation factor was 0.9 (inactive).

As for `O=C(Cn1[nH]c(=O)c2ccccc2c1=O)Nc1cccc(-c2nnc3n2CCCCC3)c1`, the activation factor is 0.9 (inactive). For the molecule `O=C(OCC(=O)N1CCN(C(=O)c2ccco2)CC1)c1ccccc1Cc1ccccc1`, the activation factor is 1 (inactive). Turning to `CCCCOc1ccc(C(=O)NCc2ccco2)cc1`, the activation factor is 0.9 (inactive).

On to `O=C(CCCN1C(=O)CCC1=O)Nc1ccc(Cl)c(C(F)(F)F)c1`, for which the activation factor is 0.9 (inactive). Turning to `COc1ccccc1N1CCN(Cc2ccc(OC)c3ccccc23)CC1`, the activation factor is 0.9 (inactive).

For the molecule `COC(=O)COc1ccc2oc(=O)cc(C)c2c1`, the activation factor is 1 (inactive). Turning to `Cc1ccc(S(=O)(=O)NCC(=O)N(CC(=O)NC2CCCCC2)Cc2ccco2)cc1`, the activation factor was 0.9 (inactive).

`O=C(O)CC(c1ccccc1)n1cnnn1` (stereo unspecified): the activation factor is 1 (inactive). Under `COc1ccc(N2C(=O)C3CCCN3C2c2cc(OC)c(OC)cc2OC)cc1` (stereo unspecified) stands 0.9 (inactive); under `NC(=O)CSc1c[nH]c2ccccc12`, 0.9 (inactive). `Cc1cccc(NC(=O)c2ccc3ccccc3n2)n1`: the activation factor was 0.9 (inactive). For `COc1cccc(N2C(=O)CC(N3CCN(S(=O)(=O)c4ccccc4)CC3)C2=O)c1` (stereo unspecified), the activation factor is 1 (inactive). As for `Cc1ccc(C(=O)Nc2ccccc2C(=O)NC2CCCCC2)cc1S(=O)(=O)N1CCOCC1`, the activation factor was 0.9 (inactive).
